# Screen size: about 5,500 compounds; about 2,000 (36%) were called active. Roughly 18% stayed inconclusive and do not appear here. This is one part of the list. A number with no mark means an inactive call. Cut-off read from the data, not from the text of the source: active = normalized growth mostly below about 0.91 (no sharp cut-off); inconclusive = no clear call, values can overlap the other calls; inactive = mostly above about 0.92.
# Assay: chemical genetic growth profiling, strain panel (AID 1159580);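 note: tested at 20 µM; growth read once vehicle control cultures reached saturation at 30 °C; 1 = growth at the plate median or of vehicle wells; lower values mean less growth of the strain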
# Details: S. cerevisiae deletion strains, growth OD
smiles,measurement,setting,value
c1ccc(N=Nc2ccc(Nc3ccccc3)cc2)cc1,normalized growth,"locus YAL013W, strain DEP1, hits give low values",0.916 (active)
same,normalized growth,"locus YBR229C, strain ROT2, hits give low values",0.823 (active)
same,normalized growth,"locus YCL061C, strain MRC1, hits give low values",0.89 (active)
same,normalized growth,"locus YDL101C, strain DUN1, hits give low values",0.977
same,normalized growth,"locus YDL134C, strain PPH21, hits give low values",0.825 (active)
same,normalized growth,"locus YDR150W, strain NUM1, hits give low values",0.906
same,normalized growth,"locus YEL061C, strain CIN8, hits give low values",0.74 (active)
same,normalized growth,"locus YGR078C, strain PAC10, hits give low values",0.897 (active)
same,normalized growth,"locus YGR229C, strain SMI1, hits give low values",0.984
same,normalized growth,"locus YHR030C, strain SLT2, hits give low values",0.57 (active)
same,normalized growth,"locus YHR087W, strain rtc3, hits give low values",0.751 (active)
same,normalized growth,"locus YJR043C, strain POL32, hits give low values",0.91 (active)
same,normalized growth,"locus YJR075W, strain HOC1, hits give low values",0.754 (active)
same,normalized growth,"locus YLR039C, strain RIC1, hits give low values",0.425 (active)
same,normalized growth,"locus YLR058C, strain SHM2 (second series), hits give low values",0.964
same,normalized growth,"locus YLR085C, strain ARP6, hits give low values",0.389 (active)
same,normalized growth,"locus YLR262C, strain YPT6, hits give low values",0.37 (active)
same,normalized growth,"locus YML094W, strain GIM5, hits give low values",0.812 (active)
same,normalized growth,"locus YMR219W, strain ESC1, hits give low values",0.92 (active)
same,normalized growth,"locus YMR263W, strain SAP30, hits give low values",0.9 (active)
same,normalized growth,"locus YMR307W, strain GAS1, hits give low values",0.405 (active)
same,normalized growth,"locus YNL128W, strain TEP1, hits give low values",0.913 (active)
same,normalized growth,"locus YNL153C, strain GIM3, hits give low values",0.914 (active)
same,normalized growth,"locus YNL298W, strain CLA4 (second series), hits give low values",0.79 (active)
same,normalized growth,"locus YNL322C, strain KRE1, hits give low values",1
same,normalized growth,"locus YNR030W, strain Alg12, hits give low values",0.737 (active)
same,normalized growth,"locus YPL055C, strain LGE1, hits give low values",0.626 (active)
same,normalized growth,"locus YPL241C, strain CIN2, hits give low values",0.75 (active)
same,normalized growth,"locus YPR135W, strain CTF4, hits give low values",0.748
